The panel holds about 83,000 compounds, 20% with a hit somewhere; the sample as a whole holds those more often.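 In brief: 96-well plates, 48 h treatment, single concentration, percent growth endpoint.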 A number with no mark means an inactive call. Activity calls are given as the source filed them. The calls were made as follows: active = growth percent below 10; inactive = the rest.

The text below walks through data of PubChem BioAssay (NCI).

Test systems include RPMI-8226 leukemia; OVCAR-8 ovarian; OVCAR-5 ovarian; OVCAR-4 ovarian; SK-OV-3 ovarian; OVCAR-3 ovarian; HS 578T breast; NCI/ADR-RES ovarian; T-47D breast; BT-549 breast; MDA-MB-435 melanoma; SW-620 colon; MCF7 breast; HCT-116 colon; KM12 colon; IGROV1 ovarian; HCC-2998 colon.
Assay in all cases: NCI-60 one-dose screen, 48 h (100 = growth as untreated, 0 = no growth, -100 = all killed)
Common to all, as to settings: 10 µM unless noted

Consider `CN(C)Cc1cc(C(C)(C)C)cc(Br)c1O`, for which the growth was 96.9% in the assay on RPMI-8226 leukemia; 106% with OVCAR-8 ovarian; 107% with OVCAR-5 ovarian; 102% in the assay on OVCAR-4 ovarian; 97.4% in the assay with SK-OV-3 ovarian; 114% in the assay with OVCAR-3 ovarian. In addition, the growth with HS 578T breast was 30.7%; in the assay on NCI/ADR-RES ovarian, 106%; with T-47D breast it was 99.6%; with BT-549 breast it was 114%; in the assay with MDA-MB-435 melanoma, 101%; in the assay on SW-620 colon, 87.7%. Besides, the values for the growth in the assay with MCF7 breast, in the assay on HCT-116 colon and in the assay with KM12 colon were 87.9%, 103% and 109%, respectively.

Take `CCOC(=O)c1c(C)nc2ccccc2c1/C=C/c1ccc(F)cc1`: the growth in the assay with RPMI-8226 leukemia was 48.7%; in the assay on OVCAR-8 ovarian it was 70.4%; with OVCAR-5 ovarian, 93.1%; in the assay on OVCAR-4 ovarian, 64.2%; in the assay on IGROV1 ovarian, 66.6%; in the assay on OVCAR-3 ovarian it was 80.8%. For the same compound, the growth is 96.3% with HS 578T breast; 41.2% with NCI/ADR-RES ovarian; 23.4% in the assay on T-47D breast; 73.6% in the assay with BT-549 breast; 78.7% in the assay on MDA-MB-435 melanoma; 85.5% in the assay on SW-620 colon. Besides, the growth in the assay on MCF7 breast was 23.3%; with HCT-116 colon, 56.2%; in the assay with HCC-2998 colon, 81.1%; in the assay on KM12 colon, 72.5%.

With `COc1ccc(C(=O)C/C(=C\c2ccc(O)c(OC)c2)C(=O)NN)cc1`, the growth was 80.3% with RPMI-8226 leukemia; 80.7% in the assay with OVCAR-8 ovarian; 105% in the assay with OVCAR-5 ovarian; 101% in the assay on OVCAR-4 ovarian; 79.9% in the assay on SK-OV-3 ovarian; 82.6% in the assay with IGROV1 ovarian. Moreover, the growth is 87.6% in the assay on OVCAR-3 ovarian; 101% with HS 578T breast; 74.8% in the assay with NCI/ADR-RES ovarian; 66.9% in the assay on T-47D breast; 63.7% with BT-549 breast; 9.68% (active) with MDA-MB-435 melanoma. Also, the growth was 84.1% in the assay on SW-620 colon; 47.9% with MCF7 breast; 72.2% with HCT-116 colon; 104% in the assay with HCC-2998 colon; 73.2% in the assay with KM12 colon.

As to `O=C(/C=C/c1cccc(Oc2ccccc2)c1)c1ccc(Nc2nc(Nc3ccc(F)cc3)nc(Nc3ccc(Cl)cc3)n2)cc1`, the growth with RPMI-8226 leukemia was 25.4%; in the assay with OVCAR-8 ovarian it was 104%; in the assay with OVCAR-5 ovarian it was 99.5%; in the assay on SK-OV-3 ovarian, 120%; in the assay with IGROV1 ovarian, 94%; with OVCAR-3 ovarian, 104%. The growth is 109% with HS 578T breast; 96.8% in the assay with NCI/ADR-RES ovarian; 95.4% in the assay with T-47D breast; 104% in the assay on BT-549 breast; 112% with MDA-MB-435 melanoma; 104% with SW-620 colon. For the same compound, the figures for the growth in the assay with MCF7 breast, with HCC-2998 colon and with KM12 colon were 89.6%, 67.1% and 105%, respectively.

Take `COc1cc(-c2ccc[nH]2)[nH]c1/C=C1\N=C(C)C(CC(=O)OCC(C)(C)C)=C1C`: the growth with RPMI-8226 leukemia was -49.6% (active); in the assay with OVCAR-8 ovarian it was -60.8% (active); with OVCAR-5 ovarian it was -55.1% (active); with OVCAR-4 ovarian, -91.5% (active); in the assay on SK-OV-3 ovarian it was -57.3% (active); with IGROV1 ovarian it was -43.4% (active). Further, the growth is -98% (active) with OVCAR-3 ovarian; -24.8% (active) in the assay with HS 578T breast; -65.8% (active) in the assay with NCI/ADR-RES ovarian; -58.7% (active) in the assay on T-47D breast; -87.7% (active) in the assay with BT-549 breast; -81.9% (active) with MDA-MB-435 melanoma. The growth was -64.6% (active) with SW-620 colon; -74.1% (active) in the assay on MCF7 breast; -90.4% (active) with HCT-116 colon; -81.4% (active) in the assay on HCC-2998 colon; -90% (active) with KM12 colon.

Consider `COc1ccc(N=C2NN=C(c3c[nH]c4ccccc34)CS2)cc1OC`, for which the growth was 17% in the assay on RPMI-8226 leukemia; 71.7% in the assay on OVCAR-8 ovarian; 74.6% with OVCAR-5 ovarian; 69.2% in the assay with OVCAR-4 ovarian; 67.7% in the assay on SK-OV-3 ovarian; -32.4% (active) with IGROV1 ovarian. Moreover, the growth with OVCAR-3 ovarian was -9.06% (active); with HS 578T breast, 52.8%; with BT-549 breast it was -0.386% (active); in the assay with MDA-MB-435 melanoma it was -8.16% (active); in the assay on SW-620 colon, 50.4%; in the assay with MCF7 breast, 42.1%. The growth in the assay on HCT-116 colon was 39.1%; with HCC-2998 colon, 71.7%; in the assay on KM12 colon, 23.7%.

Regarding `O=CN1N=C(c2cccc(Nc3ccnc4cc(Cl)ccc34)c2)CC1c1ccc(Cl)cc1` (stereo unspecified), the growth was 32.9% in the assay on RPMI-8226 leukemia; 43.7% with OVCAR-8 ovarian; 58.7% with OVCAR-5 ovarian; 24.1% with SK-OV-3 ovarian; 38.7% in the assay on IGROV1 ovarian; -17% (active) with OVCAR-3 ovarian. For the same compound, the growth in the assay with HS 578T breast was 1.82% (active); with NCI/ADR-RES ovarian it was 5.69% (active); in the assay on T-47D breast, 43.3%; in the assay on BT-549 breast it was 8.58% (active); with MDA-MB-435 melanoma, -38.3% (active); in the assay with SW-620 colon it was 23.4%. For the same compound, the growth with MCF7 breast was 14.6%; in the assay on HCT-116 colon, 1% (active); with HCC-2998 colon, 44.3%; with KM12 colon, 28.1%.

Take `CC12OC(CC(O)C1O)n1c3ccccc3c3c4c(c5c6ccccc6n2c5c31)C(=O)N(CCN1CCCC1)C4=O` (stereo unspecified): the growth with RPMI-8226 leukemia was 1.17% (active); in the assay with OVCAR-8 ovarian, 26.3%; in the assay on OVCAR-5 ovarian it was 41.4%; in the assay on OVCAR-4 ovarian it was 27.9%; in the assay on SK-OV-3 ovarian, 10.4%; in the assay on IGROV1 ovarian, 13.9%. In addition, the growth was 25.7% in the assay on OVCAR-3 ovarian; 41.1% in the assay on HS 578T breast; 46.4% in the assay with NCI/ADR-RES ovarian; 21.9% in the assay with T-47D breast; 52.9% in the assay on BT-549 breast; 30.4% with MDA-MB-435 melanoma. Besides, the growth is 13.9% with SW-620 colon, 2.15% (active) in the assay on MCF7 breast, 13.3% in the assay with HCC-2998 colon and 27.9% with KM12 colon.

For `Cc1nc([P+](c2ccccc2)(c2ccccc2)c2ccccc2)c(N2CCCCC2)o1`, the growth with OVCAR-8 ovarian was 20.3%; with OVCAR-5 ovarian it was 54.1%; in the assay on OVCAR-4 ovarian, 19.8%; in the assay with SK-OV-3 ovarian it was 20.6%; in the assay on OVCAR-3 ovarian it was 19.5%; in the assay with HS 578T breast, 27.9%. Moreover, the growth in the assay on NCI/ADR-RES ovarian is 107%; with T-47D breast, -0.433% (active); in the assay on BT-549 breast, 20%; in the assay on MDA-MB-435 melanoma, 21.3%; in the assay on SW-620 colon, 37%; in the assay with MCF7 breast it was 10.9%. Besides, the growth in the assay on HCT-116 colon is 10.9%; in the assay on HCC-2998 colon it was 31.6%; in the assay with KM12 colon it was 10.1%.

Regarding `Cc1ccc(NC(=O)c2cc3ccccc3cc2O)c(C)c1`, the growth is 29.4% in the assay on RPMI-8226 leukemia; 109% in the assay on OVCAR-8 ovarian; 96.9% in the assay with OVCAR-5 ovarian; 74.4% in the assay with OVCAR-4 ovarian; 99.4% in the assay on SK-OV-3 ovarian; 80.4% with IGROV1 ovarian. Also, the growth was 66.4% with OVCAR-3 ovarian; 98.9% with HS 578T breast; 82.8% in the assay on NCI/ADR-RES ovarian; 97.2% with T-47D breast; 75.9% in the assay with BT-549 breast; 72.5% with MDA-MB-435 melanoma. Further, the growth in the assay with SW-620 colon was 78.1%; with MCF7 breast, 92.7%; in the assay on HCC-2998 colon it was 96.7%; in the assay with KM12 colon it was 83.1%.

As to `CCN1CCN(CCNc2nccc(-c3c(-c4ccc(F)c(O)c4)nc4occn34)n2)S1(=O)=O`, the growth was -22.7% (active) in the assay with RPMI-8226 leukemia; 11.7% in the assay on OVCAR-8 ovarian; 102% with OVCAR-5 ovarian; 54% with SK-OV-3 ovarian; 44.2% in the assay with IGROV1 ovarian; 39.4% with OVCAR-3 ovarian. Also, the growth with HS 578T breast was 42.6%; in the assay on NCI/ADR-RES ovarian, 12.3%; in the assay with T-47D breast it was -1.77% (active); in the assay on BT-549 breast it was 21.2%; in the assay on MDA-MB-435 melanoma, 10.1%; in the assay with SW-620 colon, 44.1%. Also, the growth is 17.7% in the assay with MCF7 breast, 16.3% in the assay on HCT-116 colon, 57.3% in the assay with HCC-2998 colon and 13.7% in the assay on KM12 colon.

For the compound `C=CN(C(=O)N1CCN(c2cc3c(cc2F)c(=O)c(C(=O)O)cn3C2CC2)CC1)c1nc(-c2ccccc2)cs1`, the growth in the assay with OVCAR-8 ovarian is 91.3%; in the assay with OVCAR-5 ovarian, 102%; with OVCAR-4 ovarian, 93.1%; with SK-OV-3 ovarian, 87.8%; in the assay on IGROV1 ovarian, 105%; in the assay with OVCAR-3 ovarian it was 108%. Besides, the growth in the assay with HS 578T breast is 97.8%; with T-47D breast, 78.9%; in the assay with BT-549 breast, 101%; in the assay on MDA-MB-435 melanoma, 96.4%; in the assay with SW-620 colon it was 112%; with MCF7 breast, 94.8%. Also, the growth was 86% with HCT-116 colon, 103% with HCC-2998 colon and 104% in the assay on KM12 colon.

`COC12C=C/C(=C(/C(=O)OCc3csc(SC)n3)C(=O)CCCCCCCCC3(OC)C=C/C(=C(/C(=O)OCc4cnc(SC)s4)C(=O)CCCCCCCC1)O3)O2` (stereo unspecified): the growth is 1.53% (active) in the assay with RPMI-8226 leukemia; 27% in the assay on OVCAR-8 ovarian; 60% in the assay with OVCAR-5 ovarian; 38.8% with OVCAR-4 ovarian; 87.8% in the assay with SK-OV-3 ovarian; 21% in the assay with IGROV1 ovarian. Moreover, the growth in the assay with OVCAR-3 ovarian is 21.5%; in the assay on HS 578T breast, 57.2%; in the assay with NCI/ADR-RES ovarian it was 81.3%; in the assay on T-47D breast, 41.9%; in the assay with BT-549 breast, 31.7%; with MDA-MB-435 melanoma, 10%. Also, the growth with SW-620 colon is 27.6%; in the assay with MCF7 breast, 23.3%; in the assay with HCT-116 colon, 7.05% (active); in the assay with HCC-2998 colon, -62.4% (active); in the assay with KM12 colon it was 18.1%.
